In all, about 3,400 compounds went through this assay and about 120 (3.5%) were called active. The rule behind the calls is not given here. Not all results are given here. Measured potencies and affinities stand elsewhere.
experiment: viability loss in HepG2 hepatoma cells – cell-based, ATP luminescence, cherry-pick, activator set 2, cytotoxicity control, dose response (AID 1053143); settings: CellTiter-Glo ATP luminescence, 72 h; series mostly up to 26 µM

Row | Structure (SMILES) | activity change, negative = cytotoxicity
1 | Brc1ccccc1-c1nc2c3ccccc3ncn2n1 | inactive
2 | O=c1[nH]c2ccccc2nc1-c1cccs1 | inactive
3 | Cc1nc2nc(-c3cccs3)cn2nc1C | inactive
4 | COc1ccc(-c2ccc(SCC(=O)Nc3cc(C)on3)nn2)cc1OC | inactive
5 | Cc1ccc(C(=O)OCC(=O)c2ccccc2)cc1 | inactive
6 | Cc1nc(SCC(=O)c2cccs2)c2oc3ccccc3c2n1 | inactive
7 | O=C(/C=C/c1ccco1)Nc1cccnc1 | inactive
8 | COc1ccccc1/C=C/C(=O)Oc1cccc2cccnc12 | inactive
9 | CCc1ccc(NC(=O)c2cccnc2)cc1 | inactive
10 | CS(=O)(=O)N1CCc2nc(-c3ccccc3)sc2C1 | inactive
11 | Cc1ccc(/C=N/NC(=O)c2ccco2)cc1 | inactive
12 | CCCC(=O)Nc1sc(C(=O)Nc2cccc(N)c2)c(C)c1C(=O)OC | inactive
13 | Cc1ccc(CCC(=O)Nc2ccccc2F)s1 | inactive
14 | O=C(Nc1ccccc1F)Nc1ccccc1F | inactive
15 | COc1ccc(NC(=O)c2c(NC(=O)CCC(=O)O)sc(-c3ccccc3)c2C)cc1 | inactive
16 | c1ccc(Cn2c(-c3ccco3)nc3nc4ccccc4nc32)cc1 | inactive
17 | Cc1scc(C(=O)N/N=C/c2ccc(Cl)s2)c1C | inactive
18 | COc1ccc(-c2cn3cccc(C)c3n2)cc1Br | inactive
19 | O=c1c2ccccc2nc2c3ccccc3c(NCc3ccccn3)nn12 | -3.53% [at 6 µM] (inactive)
20 | Cc1cc(C)n(-c2cc(C(C)(C)C)nc3c(-c4ccccc4)cnn23)n1 | inactive
21 | CC(C)(C)c1cc(NCCCn2ccnc2)n2ncc(-c3ccccc3)c2n1 | inactive
22 | C=CCSc1cc(C)nc2c(-c3ccccc3)cnn12 | inactive
23 | CN(C)c1ccc(C#Cc2ccc3cc(CCCO)oc(=O)c3c2)cc1 | inactive
24 | Cc1ccc(-n2nc3c(n2)/C(=N/O)CC/C3=N\O)cc1 | inactive
25 | CCCCCC(=O)Nc1nc2ccccc2[nH]1 | inactive
26 | Cc1ccc(-c2csc(NC(=O)c3cccc(C)c3)c2C(=O)O)cc1 | inactive

Row | Structure (SMILES) | activity change, negative = cytotoxicity
27 | N/C(=N\OC(=O)COc1ccccc1)c1ccccn1 | inactive
28 | CCCCNc1c(-c2ccc(SC3CCCCC3)cc2)nc2ccccn12 | inactive
29 | O=c1[nH]c(/C=C/c2ccc(Br)cc2)nc2ccccc12 | inactive
30 | c1ccc([C@H]2CN3C(=N2)Sc2ccccc23)cc1 | inactive
31 | O=C(NC1CCCCC1)c1cc(-c2cccs2)on1 | inactive
32 | O=C(NC1CCCC1)c1cc(-c2ccc(Cl)cc2)on1 | inactive
33 | COc1cc2nn(-c3ccccc3N)nc2cc1OC | inactive
34 | CCOC(=O)c1sc(NC(=O)Nc2ccc(Cl)cc2)nc1C | inactive
35 | Cc1ccc(NC(=O)c2sccc2C)nc1 | inactive
36 | CCOC(=O)c1sc(NC(=O)C2CCC2)cc1C | inactive
37 | Cc1csc(NC(=O)Nc2cccc(Cl)c2)n1 | inactive
38 | Cc1ccc(C(=O)/C=C/Nc2ccccc2C(N)=O)cc1 | inactive
39 | Cn1cccc1C(=O)Nc1ccc(N2CCOCC2)cc1 | inactive
40 | COc1cccc2nc3cc(C)c(C)cc3nc12 | inactive
41 | CCCC1CCC(c2ccc(OCC)cc2)=CC1=O (stereo unspecified) | inactive
42 | Cc1ccc2nc(SCC(=O)c3ccc(O)cc3O)[nH]c2c1 | inactive
43 | Fc1ccccc1COc1ccc(/C=N/n2cnnc2)cc1 | inactive
44 | Fc1ccccc1Cn1nnc(-c2ccc3c(c2)OCO3)n1 | inactive
45 | CCN1C(=O)S/C(=C\c2ccc(N3CCOCC3)cc2C)C1=O | inactive
46 | Cn1c(=NC(=O)c2cnccn2)sc2ccccc21 | inactive
47 | O=C(Nc1nc2c(F)cccc2s1)c1ccco1 | inactive
48 | Cc1sc(NC(=O)C2CCCCC2)c(C#N)c1-c1ccccc1 | inactive
49 | COc1ccc2oc(C(=O)Nc3ccccn3)c(C)c2c1 | inactive
50 | CCOc1ccc2oc(C(=O)Nc3nccs3)c(C)c2c1 | inactive
51 | COc1ccc(N=C2SC(CC(=O)Nc3ccccc3)C(=O)N2Cc2ccco2)cc1 (stereo unspecified) | inactive

— PubChem BioAssay AID1053143 (Broad Institute, 2014)
